Hit rate of the full screen: of about 190,000 compounds, about 3,500 (1.8%) were called active.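 How the source made its calls: active means inhibition above a set limit, 3 SD over mean compound inhibition (cut at about 8.4% in these data); inactive means the rest.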 The list comes from a sample in which actives are over-represented; it also holds similar structures and randomly drawn compounds.
Test: RAM signaling blockers in budding yeast – dse1pr::URA3 reporter, 5-FOA selection, primary screen (AID 868);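 further: 0% = DMSO-only wells with no growth and 100% = 10 µM 1-NA-PP1 full growth; inhibition rescues growth on 5-FOA so higher OD means more RAM inhibition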
Settings: S. cerevisiae dse1pr::URA3 reporter, 5-FOA growth OD615, 2 d; at 50 µM; hits give high values; analog-sensitive cbk1-as2 kinase mutant strain

inhibition, inactive:
CN1C(=O)/C(=N/OC(=O)c2ccccc2Br)c2ccccc21 4.91%
CCCC(=O)n1nc(NCc2ccc(OC)cc2)nc1NCc1ccc(OC)cc1 6.99%
CC(=O)NC1C(Oc2ccc(C=O)cc2)OC(COC(C)=O)C(OC(C)=O)C1OC(C)=O (centres undefined) 1.12%
O=C(CN1C(=O)CC(c2ccccc2)=Nc2ccccc21)NC1CCCCC1 0.45%
S=c1[nH]nc(CSCc2ccc(Cl)cc2Cl)n1-c1ccccc1 4.95%
CSCC(=O)N1CCCC(C(=O)c2cc(F)ccc2F)C1 (centres undefined) 0.37%
O=C(NCCc1ccc(F)cc1)c1n[nH]c2ccccc12 -0.97%
O=C(CCCN1C(=O)/C(=C/c2ccccc2)SC1=S)Nc1ccc(O)cc1 0.63%
Cn1c(=O)c(Sc2ccc(Cl)cc2)c(O)c2ccccc21 1.1%
COCCNC(=O)C(c1ccc(O)cc1)N(C(=O)CCC(=O)Nc1nccs1)c1ccc(C)cc1 (centres undefined) 0.98%
CCOC(=O)Cc1csc(SCC(=O)NC(C)C23CC4CC(CC(C4)C2)C3)n1 (centres undefined) 0.91%
O=[N+]([O-])c1cc(S(=O)(=O)CCCN2CCOCC2)ccc1F -0.13%
COc1ccc(CCNC(=O)CCn2c(=O)c3ccccc3n(CC(=O)NCC3CCCO3)c2=O)cc1OC (centres undefined) 4.36%
COc1ccccc1CNC(=O)CNC(=O)c1cn(-c2ccccc2OC)c(=O)c2ccccc12 1.48%
CN(CCc1cnn(C)c1)Cc1cn(C)nc1-c1ccccc1F 0.12%
O=C(Cc1cccc2ccccc12)Nc1ccc2oc(-c3ccccc3)nc2c1 1.7%
CCOC(=O)N1CCN(C(=O)c2cc3c(ccc4ccccc43)oc2=O)CC1 4.45%
CCc1ccccc1NC(=O)Cc1cn(C)c2ccccc12 1.88%
O=C(O)/C=C/C(=O)NNc1ccc([N+](=O)[O-])cc1 0.13%
CN(C)CCCO/N=C(\c1ccccc1)c1ccncc1 1.14%
CCN1CCc2c(C#N)c(NCc3ccccc3)nc(NCCO)c2C1 1.86%
CCOc1ccc(-n2c(O)c(/C=N/Nc3nc(C)cc(C)n3)c3ccccc3c2=O)cc1 3.13%
N/C(=N\OC(=O)CCCC(=O)O)c1ncc(C(F)(F)F)cc1Cl 1.61%
COc1ccc(C)cc1NC(=S)Nc1ccccc1SC 0.14%
CCn1c(COc2ccc(OC)cc2)nnc1SCC(=O)Nc1cc(OC)ccc1OC 0.11%
CC(C)CNC(=O)COC(=O)c1ccccc1OCC(=O)Nc1ccc(Br)cc1 1.56%
CCC(CC)C(=O)Nc1ccc(S(=O)(=O)Nc2nccs2)cc1 1.58%
CCCn1c(=O)c2c(C(F)(F)F)cc(-c3cccs3)nc2n(CCC)c1=O 2.68%
COc1ccc(C(=O)Nc2ccc(S(=O)(=O)NC(C)C)cc2)cc1 1.59%
O=c1c(Cl)c(NCc2ccc(F)cc2Cl)cnn1C12CC3CC(CC(C3)C1)C2 6.9%
O=C(O)c1ccc(NC(=O)c2cn(-c3ccccc3)nc2-c2ccc(Cl)cc2)cc1 6.63%
CC(=O)NC1C(Oc2ccc(C)cc2)OC2COC(c3ccco3)OC2C1O (centres undefined) 0.78%
CCN(CC)S(=O)(=O)c1ccc(N(C)Cc2cccc(OC)c2OC)nc1 2.24%
CC(C)C(=O)Nc1oc(-c2ccccc2)cc1C#N 1.62%
O=C(CSc1ccc([N+](=O)[O-])cn1)Nc1ccc(N2CCOCC2)cc1 2.94%
O=C1CCCC2=C1C(c1ccccc1)n1c(s/c(=C/c3cccc(F)c3)c1=O)=N2 (centres undefined) 3.98%
CCOCCCNCc1cc(Br)ccc1OCC 1.92%
S=c1ccc2ccccc2[nH]1 -0.88%
COc1ccc(C(=O)Oc2cc(/C=N/NS(=O)(=O)c3ccc(C)cc3)ccc2OC)cc1 5.34%
COc1cccc(NC(=O)NCc2ccc(F)cc2)c1 5.02%
CCc1nnc(NS(=O)(=O)c2ccc(NC(=S)NC(=O)c3cccs3)cc2)s1 4.73%
COc1cc(OC)c(C(=O)OC(C)C(=O)Nc2cc(C(F)(F)F)ccc2Cl)cc1OC (centres undefined) 0.5%
CNS(=O)(=O)c1ccc(NC(=O)C2CC(=O)N(c3ccc(Cl)cc3)C2)cc1 (centres undefined) 4.28%
Cc1sc2c(c1C)c(=O)n(-c1ccccc1)c(=O)n2CC(=O)NCC1CCCO1 (centres undefined) 1.92%
CCOc1cc(/C=N/O)cc(Br)c1OC 0.34%
Cc1noc(C)c1COc1ccc2ccc(=O)oc2c1 0.12%
Cc1ccc(C(=O)NCCNC(=O)c2ccccc2)cc1 0.24%
O=C(Oc1cccc(O)c1)C1CCCCC1 -0.74%
CCN(CC)CCNC(=O)c1sc2ncn(CC(=O)Nc3ccc(C)c(Cl)c3)c(=O)c2c1C 0.37%
Cc1ccc(-c2noc(CSc3nnc(-c4ccccc4)n3C)n2)cc1 2.09%
Cc1cccc(C(=O)OCC(=O)Nc2sc3c(c2C#N)CCC3)c1 3.27%
Cc1cccc(C2=N/C(=C/c3cccs3)C(=O)O2)c1 4.44%
COc1ccc(C=Nc2cccc3ncccc23)cc1 0.48%
COc1cccc(C(=O)Nc2ccc(N3CCCC3)cc2)c1 1.61%
Cc1cccc(N2C(=O)c3cccnc3C2=O)c1 0.23%
CCc1c(C)sc(NC(=O)/C=C/c2ccc3c(c2)OCO3)c1C(=O)OC 2.35%
CC(NC(=O)COC(=O)c1ccc(Cl)cc1O)c1ccc(F)cc1 (centres undefined) 3.6%
CC(=O)Nc1ccccc1NC(=O)c1cc(C)cc(C)c1 1.49%
CCOCCCNC(=O)C(NC(=O)c1ccccc1O)c1ccccc1 (centres undefined) 0%
O=C(NC(=S)Nc1ccc(NC(=O)c2cccs2)cc1)c1ccc([N+](=O)[O-])cc1 2.93%
CCOC(=O)C1CCCN(C(=O)COc2ccc(N(C)S(=O)(=O)c3ccc(C)cc3)cc2)C1 (centres undefined) -0.86%
Cc1noc(NS(=O)(=O)c2ccc(NC(=O)C34CCC(CC3)C4)cc2)c1C 2.19%
COc1ccc(Cl)cc1NC(=O)CNc1ccccc1F -1.15%
Cc1cc(C)nc(NS(=O)(=O)c2ccc(N/C=C\C(=O)c3cccs3)cc2)n1 3.54%
CCN(CC(=O)NCc1cccs1)C(=O)c1ccccc1F 1.03%
CC(=O)c1ccc(NC(=S)NC(=O)CC(C)C)cc1 0.87%
O=C(NN=C1CCC(=NNC(=O)c2cccnc2)CC1)c1cccnc1 1.46%
O=C(/C=C/c1ccc2c(c1)OCO2)NCc1cn2cc(Cl)ccc2n1 3.64%
O=C(NNC(=S)NCc1ccccc1)c1ccc(OC(F)F)cc1 1.5%
CC(=O)Nc1cccc(Oc2cc(C#N)c(C#N)cc2N2CCOCC2)c1 0.91%
O=C(COC(=O)c1ccccc1C(=O)N1CCN(c2ccccc2)CC1)NCc1ccccc1 1.15%
CCOc1ccc(NC(=S)N2CCCCCC2)cc1 0.12%
COc1ccc(C2=CC(c3cccc(OC)c3)n3nnnc3N2)cc1 (centres undefined) 5.23%
Cc1ccc(NC(=O)c2cccnc2C(=O)Nc2ccc(C)cc2)cc1 2.98%
Cc1ccc(NC(=O)c2ccn(C(=O)Nc3ccccc3)n2)c(C)c1 1.13%
COc1cc(C(=S)N2CCOCC2)cc(OC)c1OC(=O)c1cc([N+](=O)[O-])c(C)c([N+](=O)[O-])c1 3.68%

inhibition, active:
O=C(c1ccc(F)cc1)c1cn(Cc2ccc(F)cc2)c2cc3c(cc2c1=O)OCCO3 9.62%
COc1ccc(/C=C/C(=O)OCC(=O)Nc2cccc(Oc3ccccc3)c2)c(OC)c1 16.7%
CN(C)S(=O)(=O)c1cccc(NC(=O)COC(=O)C2(c3ccccc3F)CCCC2)c1 15.4%
O=C(Cc1cccs1)N/N=C/c1ccc(OCc2ccccc2)cc1 10.5%
COc1ccc(OC)c(C2C3=C(N=c4s/c(=C\c5cccc(O)c5)c(=O)n42)c2ccccc2CC3)c1 (centres undefined) 12.7%
O=C(NCc1ccccc1)[C@H]1C[C@@H]1[C@H](NP(=O)(c1ccccc1)c1ccccc1)c1ccccc1 19%
Cc1ccc(SCC(=O)c2cc(C)c(OC(=S)N(C)C)c(C)c2)cc1 9.5%
Fc1ccc(-n2c(Cc3ccccc3)nnc2SCc2nc(-c3ccc(Cl)cc3)no2)cc1 14.2%
COCCN(C(=O)C(C)C)c1nnc(-c2ccc(C(C)(C)C)cc2)s1 19.7%
Cc1ccc(N=Nc2c(C)[nH]n(-c3ccccc3)c2=O)cc1 13.2%
O=C(COC(=O)/C(=C/c1cccs1)c1cccs1)NCc1ccccc1Cl 14%
COc1ccc(C2C=C(c3ccc(Br)cc3)Nc3nc(NS(C)(=O)=O)nn32)cc1 (centres undefined) 13.4%
COc1ccc2c(c1)CCc1c(C(=O)N3CCc4ccccc4C3)noc1-2 12.2%
Cc1ccccc1OC/C(O)=C(\C#N)c1nc2ccccc2[nH]1 10.3%
Cc1ccc(-c2noc(CC(c3ccccc3)c3ccccc3)n2)cc1 9.59%
COc1ccc(-c2noc(CN(C)S(=O)(=O)c3ccc(C)cc3)n2)cc1 9.12%
CCn1c(COc2ccccc2)nnc1SCC(=O)Nc1ccc2c(c1)OCCO2 9.4%
CC(O)C(NS(=O)(=O)c1ccc(Cl)cc1)C(=O)OCc1cc([N+](=O)[O-])cc2c1OCOC2 (centres undefined) 14.1%
